Nine sequences from publication PMC11006913 can be followed below.

Assay in all cases: PBM; 200 nM protein, PBS
What all share (details): dsDNA, one strand shown

Experiment [1] concerns the target T1, SIX6 (Homo sapiens, UniProt O95475 114-200, L167I).
T1 sequence: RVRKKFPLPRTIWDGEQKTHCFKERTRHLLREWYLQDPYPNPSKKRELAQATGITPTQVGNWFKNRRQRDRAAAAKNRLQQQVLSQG

Experiment [2] has as its target T2, SIX6 (Homo sapiens, UniProt O95475 114-200, L143V).
T2 sequence: T1 sequence with L30V, I54L

For experiment [3], the target named is T3, SIX6 (Homo sapiens, UniProt O95475 114-200, T165P).
T3 sequence: T1 sequence with T52P, I54L

Experiment [4] deals with T4, SIX6 (Homo sapiens, UniProt O95475 114-200, L167M).
T4 sequence: T1 sequence with I54M

For experiment [5], the target named is T5, SIX6 (Homo sapiens, UniProt O95475 114-200, L143I).
T5 sequence: T1 sequence with L30I, I54L

Experiment [6] has as its target T6, SIX6 (Homo sapiens, UniProt O95475 114-200).
T6 sequence: T1 sequence with I54L

Experiment [7] deals with T7, SIX6 (Homo sapiens, UniProt O95475 114-200, H141N).
T7 sequence: T1 sequence with H28N, I54L

The target of experiment [8] is T8, SIX6 (Homo sapiens, UniProt O95475 114-200, T165A).
T8 sequence: T1 sequence with T52A, I54L

Experiment [9] has as its target T9, SIX6 (Homo sapiens, UniProt O95475 114-200, T165I).
T9 sequence: T1 sequence with T52I, I54L

In experiment [10] the target is T10, SIX6 (Homo sapiens, UniProt O95475 114-200, L143M).
T10 sequence: T1 sequence with L30M, I54L

Experiment [11] has as its target T11, SIX6 (Homo sapiens, UniProt O95475 114-200, T165G).
T11 sequence: T1 sequence with T52G, I54L

The target of experiment [12] is T12, SIX6 (Homo sapiens, UniProt O95475 114-200, T139Q).
T12 sequence: T1 sequence with T26Q, I54L

For experiment [13], the target named is T13, SIX6 (Homo sapiens, UniProt O95475 114-200, L167V).
T13 sequence: T1 sequence with I54V

Experiment [14] has as its target HOXA4 (Homo sapiens, UniProt Q00056 201-287, W262R).
The target of experiment [15] is HOXC10 (Homo sapiens, UniProt Q9NYD6 254-340).
Sequence of HOXC10 (Homo sapiens, UniProt Q9NYD6 254-340) (Q9NYD6 254-340): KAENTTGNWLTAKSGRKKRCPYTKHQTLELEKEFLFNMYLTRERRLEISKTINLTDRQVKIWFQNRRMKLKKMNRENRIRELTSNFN
Experiment [16] addresses HOXA4 (Homo sapiens, UniProt Q00056 201-287, R217L).
Experiment [17] addresses HOXA4 (Homo sapiens, UniProt Q00056 201-287).
In experiment [18] the target is HOXC10 (Homo sapiens, UniProt Q9NYD6 254-340, K271E).
Sequence of HOXC10 (Homo sapiens, UniProt Q9NYD6 254-340, K271E) (Q9NYD6 254-340 K271E): as the sequence (Q9NYD6 254-340) above, with K18E counted along it
For experiment [19], the target named is HOXA4 (Homo sapiens, UniProt Q00056 201-287, W262F).
Sequence of HOXA4 (Homo sapiens, UniProt Q00056 201-287, W262F) (Q00056 201-287 W262F): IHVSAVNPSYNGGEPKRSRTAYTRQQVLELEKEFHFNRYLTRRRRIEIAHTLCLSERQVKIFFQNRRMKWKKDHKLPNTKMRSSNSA
The target in experiment [20] is PRRX1 (Homo sapiens, UniProt P54821 80-166, F113S).
Sequence of PRRX1 (Homo sapiens, UniProt P54821 80-166, F113S) (P54821 80-166 F113S): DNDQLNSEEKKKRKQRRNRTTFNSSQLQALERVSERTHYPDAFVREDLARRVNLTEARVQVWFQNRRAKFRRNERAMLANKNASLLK
For experiment [21], the target named is T14, NKX2-6 (Homo sapiens, UniProt A6NCS4 118-204, R150C).
T14 sequence: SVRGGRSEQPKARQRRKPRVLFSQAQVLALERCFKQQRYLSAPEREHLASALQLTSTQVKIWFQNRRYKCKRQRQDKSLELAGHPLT

The target in experiment [22] is HOXD13 (Homo sapiens, UniProt P35453 263-343, T313R).
Sequence of HOXD13 (Homo sapiens, UniProt P35453 263-343, T313R) (P35453 263-343 T313R): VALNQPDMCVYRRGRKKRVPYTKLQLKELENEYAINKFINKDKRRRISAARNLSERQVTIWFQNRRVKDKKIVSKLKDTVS
The target of experiment [23] is HOXD13 (Homo sapiens, UniProt P35453 263-343).
Sequence of HOXD13 (Homo sapiens, UniProt P35453 263-343) (P35453 263-343): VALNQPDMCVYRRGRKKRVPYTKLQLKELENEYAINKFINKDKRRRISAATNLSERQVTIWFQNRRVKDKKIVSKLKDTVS
The target of experiment [24] is HOXD13 (Homo sapiens, UniProt P35453 263-343, T313A).
Sequence of HOXD13 (Homo sapiens, UniProt P35453 263-343, T313A) (P35453 263-343 T313A): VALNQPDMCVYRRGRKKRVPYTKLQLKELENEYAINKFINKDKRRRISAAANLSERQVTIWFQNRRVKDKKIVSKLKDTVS
For experiment [25], the target named is PRRX1 (Homo sapiens, UniProt P54821 80-166).
Sequence of PRRX1 (Homo sapiens, UniProt P54821 80-166) (P54821 80-166): as the sequence (P54821 80-166 F113S) above, with S34F counted along it
Experiment [26] concerns the target HOXB6 (Homo sapiens, UniProt P17509 132-218, K202E).
The target of experiment [27] is T15, NKX2-6 (Homo sapiens, UniProt A6NCS4 118-204).
T15 sequence: T14 sequence with C33R

Experiment [28] has as its target T16, NKX2-6 (Homo sapiens, UniProt A6NCS4 118-204, F151L).
T16 sequence: T14 sequence with C33R, F34L

Experiment [29] has as its target HOXB6 (Homo sapiens, UniProt P17509 132-218).
The target in experiment [30] is HOXC9 (Homo sapiens, UniProt P31274 178-260, K195R).
Sequence of HOXC9 (Homo sapiens, UniProt P31274 178-260, K195R) (P31274 178-260 K195R): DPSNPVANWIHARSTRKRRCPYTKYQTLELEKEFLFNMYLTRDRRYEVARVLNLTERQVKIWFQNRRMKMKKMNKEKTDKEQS
Experiment [31] has as its target HOXA2 (Homo sapiens, UniProt O43364 129-215, R185T).
Experiment [32] has as its target HOXC9 (Homo sapiens, UniProt P31274 178-260).
The target in experiment [33] is HOXC9 (Homo sapiens, UniProt P31274 178-260, R193K).
Sequence of HOXC9 (Homo sapiens, UniProt P31274 178-260, R193K) (P31274 178-260 R193K): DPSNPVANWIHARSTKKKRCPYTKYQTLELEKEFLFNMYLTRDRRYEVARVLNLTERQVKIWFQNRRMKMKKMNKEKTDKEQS
Experiment [34] deals with HOXA2 (Homo sapiens, UniProt O43364 129-215, R185K).
Sequence of HOXA2 (Homo sapiens, UniProt O43364 129-215, R185K) (O43364 129-215 R185K): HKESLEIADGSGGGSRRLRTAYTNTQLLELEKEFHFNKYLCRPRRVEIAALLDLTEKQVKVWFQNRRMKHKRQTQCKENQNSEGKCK
Experiment [35] addresses HOXA2 (Homo sapiens, UniProt O43364 129-215, Y150S).
For experiment [36], the target named is HOXA2 (Homo sapiens, UniProt O43364 129-215).
Sequence of HOXA2 (Homo sapiens, UniProt O43364 129-215) (O43364 129-215): as the sequence (O43364 129-215 R185K) above, with K57R counted along it

Residue numbers refer to the chain shown, from its start.

Sequence of HOXA4 (Homo sapiens, UniProt Q00056 201-287, R217L) (Q00056 201-287 R217L): as the sequence (Q00056 201-287 W262F) above, with R17L, F62W counted along it
Sequence of HOXA4 (Homo sapiens, UniProt Q00056 201-287, W262R) (Q00056 201-287 W262R): as the sequence (Q00056 201-287 W262F) above, with F62R counted along it
Sequence of HOXA4 (Homo sapiens, UniProt Q00056 201-287) (Q00056 201-287): as the sequence (Q00056 201-287 W262F) above, with F62W counted along it
Sequence of HOXA2 (Homo sapiens, UniProt O43364 129-215, Y150S) (O43364 129-215 Y150S): as the sequence (O43364 129-215 R185K) above, with Y22S, K57R counted along it
Sequence of HOXC9 (Homo sapiens, UniProt P31274 178-260) (P31274 178-260): as the sequence (P31274 178-260 R193K) above, with K16R counted along it
Sequence of HOXB6 (Homo sapiens, UniProt P17509 132-218, K202E) (P17509 132-218 K202E): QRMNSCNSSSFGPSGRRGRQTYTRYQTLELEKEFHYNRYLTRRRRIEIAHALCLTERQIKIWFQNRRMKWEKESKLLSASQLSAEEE
Sequence of HOXA2 (Homo sapiens, UniProt O43364 129-215, R185T) (O43364 129-215 R185T): as the sequence (O43364 129-215 R185K) above, with K57T counted along it
Sequence of HOXB6 (Homo sapiens, UniProt P17509 132-218) (P17509 132-218): as the sequence (P17509 132-218 K202E) above, with E71K counted along it

Regarding GATCAGCC, the binding signal with SIX6 [1] was 10.2 upbm affinity estimate (log intensity, higher = more binding, comparable within an allelic series); in the experiment with SIX6 [2] it was 9.81 upbm affinity estimate (log intensity, higher = more binding, comparable within an allelic series); with SIX6 [3], 9.41 upbm affinity estimate (log intensity, higher = more binding, comparable within an allelic series); with SIX6 [4], 10 upbm affinity estimate (log intensity, higher = more binding, comparable within an allelic series); with SIX6 [5] it was 9.82 upbm affinity estimate (log intensity, higher = more binding, comparable within an allelic series); with SIX6 [6], 10.3 upbm affinity estimate (log intensity, higher = more binding, comparable within an allelic series).
For ATATCACG, the binding signal with SIX6 [1] was 11.1 upbm affinity estimate (log intensity, higher = more binding, comparable within an allelic series); in the experiment with SIX6 [7], 11.1 upbm affinity estimate (log intensity, higher = more binding, comparable within an allelic series); in the experiment with SIX6 [8], 11 upbm affinity estimate (log intensity, higher = more binding, comparable within an allelic series); in the experiment with SIX6 [9], 10.9 upbm affinity estimate (log intensity, higher = more binding, comparable within an allelic series).
For the sequence ATCCAATA, the binding signal with SIX6 [1] is 10.4 upbm affinity estimate (log intensity, higher = more binding, comparable within an allelic series); with SIX6 [7], 10.3 upbm affinity estimate (log intensity, higher = more binding, comparable within an allelic series); with SIX6 [4], 10.2 upbm affinity estimate (log intensity, higher = more binding, comparable within an allelic series); in the experiment with SIX6 [10] it was 10.3 upbm affinity estimate (log intensity, higher = more binding, comparable within an allelic series); with SIX6 [11], 10.4 upbm affinity estimate (log intensity, higher = more binding, comparable within an allelic series); with SIX6 [12], 10.5 upbm affinity estimate (log intensity, higher = more binding, comparable within an allelic series). In addition, the binding signal with SIX6 [8] was 10.4 upbm affinity estimate (log intensity, higher = more binding, comparable within an allelic series); with SIX6 [13], 10.2 upbm affinity estimate (log intensity, higher = more binding, comparable within an allelic series); with SIX6 [6] it was 10.3 upbm affinity estimate (log intensity, higher = more binding, comparable within an allelic series); with SIX6 [9], 10.2 upbm affinity estimate (log intensity, higher = more binding, comparable within an allelic series).
For the sequence ACTATACG, the binding signal with SIX6 [1] was 10 upbm affinity estimate (log intensity, higher = more binding, comparable within an allelic series); in the experiment with SIX6 [7], 10 upbm affinity estimate (log intensity, higher = more binding, comparable within an allelic series); with SIX6 [4] it was 10.1 upbm affinity estimate (log intensity, higher = more binding, comparable within an allelic series); in the experiment with SIX6 [11] it was 9.95 upbm affinity estimate (log intensity, higher = more binding, comparable within an allelic series); with SIX6 [8], 10 upbm affinity estimate (log intensity, higher = more binding, comparable within an allelic series); with SIX6 [13], 10 upbm affinity estimate (log intensity, higher = more binding, comparable within an allelic series). In addition, the binding signal with SIX6 [6] is 10.1 upbm affinity estimate (log intensity, higher = more binding, comparable within an allelic series); with SIX6 [9], 9.99 upbm affinity estimate (log intensity, higher = more binding, comparable within an allelic series).
Take ACGGATAG: the binding signal is 10.1 upbm affinity estimate (log intensity, higher = more binding, comparable within an allelic series) in the experiment with SIX6 [1]; 9.74 upbm affinity estimate (log intensity, higher = more binding, comparable within an allelic series) with SIX6 [2]; 10 upbm affinity estimate (log intensity, higher = more binding, comparable within an allelic series) with SIX6 [7]; 9.43 upbm affinity estimate (log intensity, higher = more binding, comparable within an allelic series) with SIX6 [3]; 9.74 upbm affinity estimate (log intensity, higher = more binding, comparable within an allelic series) in the experiment with SIX6 [5]; 10 upbm affinity estimate (log intensity, higher = more binding, comparable within an allelic series) with SIX6 [11]. Moreover, in the experiment with SIX6 [6], the binding signal is 10.2 upbm affinity estimate (log intensity, higher = more binding, comparable within an allelic series).
As for CCCCACGG, the binding signal with HOXA4 [14] is 9.8 upbm affinity estimate (log intensity, higher = more binding, comparable within an allelic series); in the experiment with HOXC10 [15], 10.1 upbm affinity estimate (log intensity, higher = more binding, comparable within an allelic series); with HOXA4 [16] it was 9.68 upbm affinity estimate (log intensity, higher = more binding, comparable within an allelic series); with HOXA4 [17] it was 9.82 upbm affinity estimate (log intensity, higher = more binding, comparable within an allelic series); in the experiment with HOXC10 [18], 10 upbm affinity estimate (log intensity, higher = more binding, comparable within an allelic series); with HOXA4 [19], 9.88 upbm affinity estimate (log intensity, higher = more binding, comparable within an allelic series).
In the case of CCCCAGGC, the binding signal is 9.71 upbm affinity estimate (log intensity, higher = more binding, comparable within an allelic series) in the experiment with HOXA4 [14]; 9.11 upbm affinity estimate (log intensity, higher = more binding, comparable within an allelic series) with PRRX1 [20]; 9.7 upbm affinity estimate (log intensity, higher = more binding, comparable within an allelic series) with HOXA4 [16]; 9.25 upbm affinity estimate (log intensity, higher = more binding, comparable within an allelic series) with NKX2-6 [21]; 9.43 upbm affinity estimate (log intensity, higher = more binding, comparable within an allelic series) with HOXD13 [22]; 9.37 upbm affinity estimate (log intensity, higher = more binding, comparable within an allelic series) with HOXD13 [23]. For the same sequence, the binding signal was 9.62 upbm affinity estimate (log intensity, higher = more binding, comparable within an allelic series) with HOXA4 [17]; 9.53 upbm affinity estimate (log intensity, higher = more binding, comparable within an allelic series) with HOXD13 [24]; 9.76 upbm affinity estimate (log intensity, higher = more binding, comparable within an allelic series) in the experiment with HOXA4 [19]; 9.25 upbm affinity estimate (log intensity, higher = more binding, comparable within an allelic series) with PRRX1 [25].
For GCCGGCCC, the binding signal with HOXA4 [14] was 9.58 upbm affinity estimate (log intensity, higher = more binding, comparable within an allelic series); with HOXB6 [26], 8.94 upbm affinity estimate (log intensity, higher = more binding, comparable within an allelic series); with HOXA4 [16], 9.63 upbm affinity estimate (log intensity, higher = more binding, comparable within an allelic series); with NKX2-6 [27], 9.25 upbm affinity estimate (log intensity, higher = more binding, comparable within an allelic series); in the experiment with HOXA4 [17] it was 9.78 upbm affinity estimate (log intensity, higher = more binding, comparable within an allelic series); with NKX2-6 [28], 9.24 upbm affinity estimate (log intensity, higher = more binding, comparable within an allelic series). In addition, the binding signal with HOXA4 [19] was 9.8 upbm affinity estimate (log intensity, higher = more binding, comparable within an allelic series); with HOXB6 [29], 8.94 upbm affinity estimate (log intensity, higher = more binding, comparable within an allelic series).
ATGAATGA: the binding signal with HOXA4 [14] was 10.2 upbm affinity estimate (log intensity, higher = more binding, comparable within an allelic series); with HOXC9 [30] it was 11.2 upbm affinity estimate (log intensity, higher = more binding, comparable within an allelic series); in the experiment with HOXA2 [31], 9.4 upbm affinity estimate (log intensity, higher = more binding, comparable within an allelic series); in the experiment with HOXA4 [16] it was 11.1 upbm affinity estimate (log intensity, higher = more binding, comparable within an allelic series); with HOXC9 [32] it was 11 upbm affinity estimate (log intensity, higher = more binding, comparable within an allelic series); in the experiment with HOXC9 [33], 11.2 upbm affinity estimate (log intensity, higher = more binding, comparable within an allelic series). For the same sequence, the binding signal with HOXA2 [34] is 11.9 upbm affinity estimate (log intensity, higher = more binding, comparable within an allelic series); in the experiment with HOXA4 [17], 11.5 upbm affinity estimate (log intensity, higher = more binding, comparable within an allelic series); with HOXA2 [35] it was 10.9 upbm affinity estimate (log intensity, higher = more binding, comparable within an allelic series); in the experiment with HOXA2 [36], 9.56 upbm affinity estimate (log intensity, higher = more binding, comparable within an allelic series).
